# From PubChem BioAssay (EPA / NIEHS)
# Records with an inconclusive call do not appear. Activity calls are given as the source filed them. How the source made its calls, unless noted: active means hit-call score of the fitted dose curve at least 0.9, where 1 is the maximum; inactive means score below 0.9.
# What was measured:
# [1] = target: human Phosphodiesterase 10 (PDE10), PDE10A (gene 10846) (UniProt Q9Y233); experiment: NVS_ENZ_hPDE10: NovaScreen (NVS) Enzymatic Assay for human Phosphodiesterase 10 (PDE10) (AID 2283195; active means hit-call score of the fitted dose curve at least 0.9, where 1 is the maximum)
# Method in brief: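 Recombinant human PDE10 with fluorescent substrate, 1 h, product separated by electrophoretic mobility shift. Loss of enzyme activity fitted against DMSO; initial screen 25 uM in duplicate, actives run to 50 uM maximum.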
# [2] = target: human Peroxisome Proliferator-activated Receptor alpha (PPARa), PPARA (gene 5465) (UniProt Q07869); experiment: NVS_NR_hPPARa: NovaScreen (NVS) Nuclear Receptor Binding Assay for human Peroxisome Proliferator-activated Receptor alpha (PPARa) (AID 2283359; active means hit-call score of the fitted dose curve at least 0.9, where 1 is the maximum;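 further: activity means loss of TR-FRET signal versus DMSO baseline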)
# Method in brief: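 Cell-free TR-FRET binding assay with extracted PPARα protein, read 1 h after dosing. Primary screen in duplicate at 25 uM, with actives retested in concentration series. Loss of signal versus DMSO.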
# SERPINA7 (gene 6906) = experiment: CCTE_GLTED_hTBG: CCTE's human Thyroxine-binding Globulin (TBG) Inhibition Assay, Great Lakes Toxicology and Ecology Division (GLTED) Lab (AID 2284343; active means hit-call score of the fitted dose curve at least 0.9, where 1 is the maximum;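 further: active chemicals lower fluorescence versus DMSO baseline by displacing probe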)
# Method in brief: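 hTBG + test chem, 2 h; ANSA probe displacement; fluorescence readout ex380/em475; DMSO = neg ctrl/baseline; cell-free.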
# TTR (gene 7276) = experiment: CCTE_GLTED_hTTR_0.125uM: CCTE's human Transthyretin (hTTR) Inhibition Assay, with 0.125uM TTR, Great Lakes Toxicology and Ecology Division (GLTED) Lab (AID 2284431);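 further: hits lower the fluorescence signal relative to DMSO baseline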
# Method in brief: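 Activity is defined as decreased ANSA fluorescence (ex 380, em 475) from human transthyretin, 0.125uM, following 2-hour chemical exposure in a cell-free setup, with DMSO as baseline.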
# [3] = read-out: Interleukin 2 (IL2), IL2 (gene 3558); experiment: BSK_BT_xIL2: BioMAP Diversity Plus: BT Assay for Interleukin 2 (IL2) Biomarker Activity (AID 2284245); conditions: primary human B cells with PBMC
# Method in brief: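 B cell + PBMC co-culture (human primary), compound added, 24 h incubation; secreted IL-2 measured multiplexed on Luminex xMAP; gain-of-signal fit vs DMSO.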
# [4] = read-out: Basic fibroblast growth factor (bFGF), FGF2 (gene 2247); experiment: BSK_MyoF_bFGF: BioMAP Diversity Plus: MyoF Assay for Basic fibroblast growth factor (bFGF) Biomarker Activity (AID 2284246); conditions: primary human lung fibroblasts
# Method in brief: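 ELISA-measured bFGF level serves as the read-out, taken 24 h after chemical dosing of human lung fibroblasts. Values represent signal gain over the DMSO negative control.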
# [5] = read-out: Collagen IV, COL4A1 (gene 1282); experiment: BSK_MyoF_CollagenIV: BioMAP Diversity Plus: MyoF Assay for Collagen IV Biomarker Activity (AID 2284247); conditions: primary human lung fibroblasts
# Method in brief: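 Steps: dose human lung fibroblasts; culture 24 h; quantify Collagen IV by ELISA; fit increase versus DMSO control. Parallel SRB total-protein staining (0.1% SRB after 10% TCA fixation, 560 nm) tracks overt cytotoxicity.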
# [6] = read-out: Interleukin-8 (IL8), CXCL8 (gene 3576); experiment: BSK_MyoF_IL8: BioMAP Diversity Plus: MyoF Assay for Interleukin-8 (IL8) Biomarker Activity (AID 2284261); conditions: primary human lung fibroblasts
# Method in brief: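 DMSO-normalised, upward-fitted IL-8 ELISA signal; human lung fibroblasts, 24 h chemical treatment.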
# Decorin, DCN (gene 1634) = experiment: BSK_MyoF_Decorin: BioMAP Diversity Plus: MyoF Assay for Decorin Biomarker Activity (AID 2284265); conditions: primary human lung fibroblasts
# Method in brief: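 In this multiplexed fibroblast system, secreted or surface decorin is detected by ELISA one day after dosing, with increases scored against the DMSO vehicle.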
# [7] = BSK_MyoF_SRB: Viability Assessment in the BioMAP Diversity Plus: MyoF Assay (AID 2284267); conditions: primary human lung fibroblasts;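 further: total protein by SRB absorbance in parallel cultures as cytotoxicity measure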
# Method in brief: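 Read-out is SRB absorbance at 560 nm, reflecting total protein in parallel lung fibroblast cultures harvested 24 h after compound addition. Cells were TCA-fixed (10%) and stained with 0.1% SRB; activity is referenced to DMSO.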
# [8] = read-out: Matrix Metallopeptidase 1 (MMP1), MMP1 (gene 4312); experiment: BSK_MyoF_MMP1: BioMAP Diversity Plus: MyoF Assay for Matrix Metallopeptidase 1 (MMP1) Biomarker Activity (AID 2284268); conditions: primary human lung fibroblasts
# Method in brief: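 Fibroblasts from human lung receive compound for 24 h before ELISA quantitation of MMP1. DMSO serves as baseline, and the endpoint is fitted for signal gain.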
# [9] = read-out: TIMP metallopeptidase inhibitor 1 (TIMP1), TIMP1 (gene 7076); experiment: BSK_MyoF_TIMP1: BioMAP Diversity Plus: MyoF Assay for TIMP metallopeptidase inhibitor 1 (TIMP1) Biomarker Activity (AID 2284269); conditions: primary human lung fibroblasts
# Method in brief: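 Fibroblasts from human lung are dosed with chemical, cultured 24 h, and assayed for TIMP-1 by ELISA. Increases over the DMSO baseline are scored, with SRB total-protein staining run in parallel for cytotoxicity.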
# [10] = target: Nuclear receptor subfamily 1 group I member 3 (Homo sapiens) (UniProt Q14994); experiment: ATG_CAR_TRANS: Attagene TRANS-FACTORIAL HepG2 Assay for human Constitutive Androstane Receptor (CAR) (AID 2282969; active means hit-call score of the fitted dose curve at least 0.9, where 1 is the maximum;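 further: activators raise reporter mRNA above DMSO so AC50 marks induction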); conditions: HepG2 Attagene TRANS-FACTORIAL CAR reporter
# Method in brief: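 HepG2 cells transiently transfected with GAL4-UAS reporter units; TRANS format reads activity of exogenous chimeric NR-Gal4 protein. After 24 h dosing, reporter mRNA quantified by RT-PCR, 6-FAM labelling and capillary electrophoresis; gain of signal fitted against DMSO.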
# [11] = target: human Ephrin type-A Receptor 1 (EphA1), EPHA1 (gene 2041) (UniProt P21709); experiment: NVS_ENZ_hEphA1: NovaScreen (NVS) Enzymatic Assay for human Ephrin type-A Receptor 1 (EphA1) (AID 2283158; active means hit-call score of the fitted dose curve at least 0.9, where 1 is the maximum;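 further: activity is signal loss versus DMSO meaning EphA1 kinase inhibition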)
# Method in brief: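 Here the EphA1 protein is recombinant and the substrate fluorescent, with electrophoretic separation before fluorescence detection at 1 hour. Signal loss against DMSO defines activity; plate controls included; follow-up concentration series reach 50 uM.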
# [12] = target: Bile acid receptor (Homo sapiens) (UniProt Q96RI1); experiment: OT_FXR_FXRSRC1_1440: Odyssey Thera (OT) 24-hour HEK293T Protein-Complementation Assay for Farnesoid X receptor/SRC-1 Co-activator (AID 2283384; active means hit-call score of the fitted dose curve at least 0.9, where 1 is the maximum)
# Method in brief: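 Compounds are applied to human kidney HEK293T cells expressing bait and prey fused to reporter protein fragments; after 24 h, reconstituted reporter fluorescence is measured. Activity is fitted as signal gain over DMSO.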
# [13] = CEETOX_H295R_MTT_cell_viability: Viability Assessment in the CeeTox HT-H295R MTT Assay (AID 2283718)
# Method in brief: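 Human H295R adrenal cells, prestimulated 48 h with 10 uM forskolin, were exposed 48 h to chemicals in 0.1% DMSO. Viability was measured in the same wells by MTT (0.5 mg/ml, 4 h, 37 C), absorbance 570/650 nm, as percent of controls.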
# [14] = CCTE_Deisenroth_AIME_384WELL_CTox_Inactive: Cytotoxicity Assessment (CTOX) in CCTE's 384-well Estrogen Receptor Transactivation Assay without AIME metabolic competence (metabolism negative), Deisenroth Lab (AID 2284039; active means hit-call score of the fitted dose curve at least 0.9, where 1 is the maximum;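 further: cell viability via live-cell protease substrate cleaved to fluorescent probe; cells exposed 24 h to medium preincubated 2 h with alginate-water beads without S9; loss of fluorescence signal means loss of viability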)
# Method in brief: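 Metabolism-negative arm: chemicals (10-point, 0.002 - 200 uM) preincubated 2 h with alginate-water lids, medium moved onto VM7Luc4E2 cells for 24 h. Fluorescent live-cell protease readout; bidirectional curve fit.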
# [15] = CCTE_Padilla_ZF_Score.General: CCTE's 144 Hour Post-fertilization zebrafish Assay Score for General Malformation, Padilla Lab (AID 2284411)
# Method in brief: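 Wild-type zebrafish embryos were plated singly at 6-8 hpf in 10% Hanks' and exposed in sealed wells at 26C until rinsed on 5 dpf. At 6 dpf two blinded assessors scored mortality, hatching and malformations by stereomicroscopy; gain-of-signal versus DMSO.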
# [16] = target: Bile acid receptor (Homo sapiens) (UniProt Q96RI1); experiment: OT_FXR_FXRSRC1_0480: Odyssey Thera (OT) 8-hour HEK293T Protein-Complementation Assay for Farnesoid X receptor/SRC-1 Co-activator (AID 2283383; active means hit-call score of the fitted dose curve at least 0.9, where 1 is the maximum)
# Method in brief: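 Human kidney HEK293T cells carried FXR/SRC-1 fragment-complementation constructs. Compounds were added and incubated 8 h. Reporter reassembly upon receptor–co-activator interaction was then quantified by fluorescence, with curves fitted in the positive direction relative to DMSO.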
# [17] = target: rat Thyrotropin Releasing Hormone Receptor (TRH), Trhr (gene 25570) (UniProt Q01717); experiment: NVS_GPCR_rTRH: NovaScreen (NVS) G Protein-Coupled Receptor Assay for rat Thyrotropin Releasing Hormone Receptor (TRH) (AID 2283329; active means hit-call score of the fitted dose curve at least 0.9, where 1 is the maximum;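 further: hit means lower bound tracer signal versus DMSO baseline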)
# Method in brief: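 Rat forebrain membrane prep, radioligand displacement, filter scintillation readout at 4 h. Single conc 25 uM, duplicate; actives retested as concentration series. DMSO = negative control/baseline.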
# Sequence of Nuclear receptor subfamily 1 group I member 3 (Homo sapiens) (Q14994 whole entry, looked up, the tested form may be a part): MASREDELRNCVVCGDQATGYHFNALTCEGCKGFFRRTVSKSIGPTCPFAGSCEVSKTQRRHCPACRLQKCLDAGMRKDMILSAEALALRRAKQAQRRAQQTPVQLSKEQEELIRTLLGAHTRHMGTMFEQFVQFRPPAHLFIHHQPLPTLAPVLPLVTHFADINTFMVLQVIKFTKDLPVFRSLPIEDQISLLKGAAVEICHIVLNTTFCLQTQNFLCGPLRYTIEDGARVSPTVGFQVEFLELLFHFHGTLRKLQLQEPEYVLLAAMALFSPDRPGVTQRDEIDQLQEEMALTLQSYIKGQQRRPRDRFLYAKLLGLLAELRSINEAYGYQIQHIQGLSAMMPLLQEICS
# Sequence of human Phosphodiesterase 10 (PDE10), PDE10A (gene 10846) (Q9Y233 whole entry, looked up): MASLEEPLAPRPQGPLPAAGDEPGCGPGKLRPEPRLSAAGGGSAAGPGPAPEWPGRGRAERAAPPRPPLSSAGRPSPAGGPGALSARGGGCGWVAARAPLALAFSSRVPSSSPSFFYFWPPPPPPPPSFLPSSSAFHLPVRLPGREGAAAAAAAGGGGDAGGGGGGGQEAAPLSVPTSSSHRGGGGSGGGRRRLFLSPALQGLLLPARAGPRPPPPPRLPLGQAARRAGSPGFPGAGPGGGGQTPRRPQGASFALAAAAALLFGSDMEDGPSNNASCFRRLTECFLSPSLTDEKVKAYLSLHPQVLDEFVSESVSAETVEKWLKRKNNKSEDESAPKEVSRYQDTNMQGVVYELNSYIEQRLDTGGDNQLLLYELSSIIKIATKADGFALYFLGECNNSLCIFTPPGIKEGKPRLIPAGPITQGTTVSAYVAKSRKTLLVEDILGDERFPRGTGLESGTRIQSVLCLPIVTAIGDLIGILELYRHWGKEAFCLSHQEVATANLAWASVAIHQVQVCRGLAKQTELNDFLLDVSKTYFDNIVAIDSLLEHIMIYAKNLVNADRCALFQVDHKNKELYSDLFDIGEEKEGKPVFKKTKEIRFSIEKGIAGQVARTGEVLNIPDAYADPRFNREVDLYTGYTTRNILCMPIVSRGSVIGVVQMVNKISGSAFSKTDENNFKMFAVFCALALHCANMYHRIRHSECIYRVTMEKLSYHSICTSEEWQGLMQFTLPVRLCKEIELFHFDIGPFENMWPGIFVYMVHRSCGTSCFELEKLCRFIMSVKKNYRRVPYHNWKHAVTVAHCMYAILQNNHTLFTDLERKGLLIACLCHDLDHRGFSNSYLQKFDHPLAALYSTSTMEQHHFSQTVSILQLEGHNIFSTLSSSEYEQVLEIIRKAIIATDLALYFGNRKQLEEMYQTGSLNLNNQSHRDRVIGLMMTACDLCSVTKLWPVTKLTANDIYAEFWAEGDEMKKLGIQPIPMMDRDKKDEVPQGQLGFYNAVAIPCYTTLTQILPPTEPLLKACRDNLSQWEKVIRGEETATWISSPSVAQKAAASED
# Sequence of human Ephrin type-A Receptor 1 (EphA1), EPHA1 (gene 2041) (P21709 whole entry, looked up): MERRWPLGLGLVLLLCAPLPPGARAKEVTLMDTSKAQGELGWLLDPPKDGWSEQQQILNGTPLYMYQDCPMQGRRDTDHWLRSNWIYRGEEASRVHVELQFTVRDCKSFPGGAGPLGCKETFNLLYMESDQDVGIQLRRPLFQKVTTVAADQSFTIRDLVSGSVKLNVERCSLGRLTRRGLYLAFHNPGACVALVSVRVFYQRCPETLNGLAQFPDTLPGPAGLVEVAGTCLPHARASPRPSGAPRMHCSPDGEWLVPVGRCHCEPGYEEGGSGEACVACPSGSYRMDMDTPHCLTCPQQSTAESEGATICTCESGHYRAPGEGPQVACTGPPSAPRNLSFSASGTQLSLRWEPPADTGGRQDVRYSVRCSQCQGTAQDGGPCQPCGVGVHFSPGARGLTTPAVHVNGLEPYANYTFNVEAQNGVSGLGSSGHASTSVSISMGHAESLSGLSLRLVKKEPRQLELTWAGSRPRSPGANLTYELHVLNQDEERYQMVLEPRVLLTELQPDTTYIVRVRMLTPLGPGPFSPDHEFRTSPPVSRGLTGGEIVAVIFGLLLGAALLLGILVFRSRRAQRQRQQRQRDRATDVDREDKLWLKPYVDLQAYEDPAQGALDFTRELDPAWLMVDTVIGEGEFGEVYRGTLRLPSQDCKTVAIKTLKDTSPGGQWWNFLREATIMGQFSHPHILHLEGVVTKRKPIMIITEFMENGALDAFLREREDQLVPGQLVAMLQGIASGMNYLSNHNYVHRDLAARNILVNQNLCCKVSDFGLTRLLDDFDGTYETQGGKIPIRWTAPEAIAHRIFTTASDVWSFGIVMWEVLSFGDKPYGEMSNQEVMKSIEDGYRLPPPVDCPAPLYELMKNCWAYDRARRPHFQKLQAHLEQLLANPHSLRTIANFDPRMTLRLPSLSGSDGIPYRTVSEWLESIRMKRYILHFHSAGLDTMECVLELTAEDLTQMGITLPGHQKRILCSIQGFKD
# Sequence of Bile acid receptor (Homo sapiens) (Q96RI1 whole entry, looked up, the tested form may be a part): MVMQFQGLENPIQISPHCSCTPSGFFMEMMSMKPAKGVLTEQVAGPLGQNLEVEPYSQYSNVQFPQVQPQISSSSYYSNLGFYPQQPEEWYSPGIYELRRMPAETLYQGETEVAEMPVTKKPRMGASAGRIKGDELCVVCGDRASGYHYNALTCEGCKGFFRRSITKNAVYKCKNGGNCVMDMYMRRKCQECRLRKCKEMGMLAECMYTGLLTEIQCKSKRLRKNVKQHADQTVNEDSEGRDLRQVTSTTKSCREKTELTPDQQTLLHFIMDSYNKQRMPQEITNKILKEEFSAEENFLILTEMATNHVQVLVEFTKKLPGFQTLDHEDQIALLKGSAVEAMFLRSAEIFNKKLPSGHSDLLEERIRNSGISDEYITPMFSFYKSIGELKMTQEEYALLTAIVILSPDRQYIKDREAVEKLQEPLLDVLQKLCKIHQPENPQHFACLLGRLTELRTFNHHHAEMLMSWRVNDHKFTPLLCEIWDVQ
# Sequence of human Peroxisome Proliferator-activated Receptor alpha (PPARa), PPARA (gene 5465) (Q07869 whole entry, looked up): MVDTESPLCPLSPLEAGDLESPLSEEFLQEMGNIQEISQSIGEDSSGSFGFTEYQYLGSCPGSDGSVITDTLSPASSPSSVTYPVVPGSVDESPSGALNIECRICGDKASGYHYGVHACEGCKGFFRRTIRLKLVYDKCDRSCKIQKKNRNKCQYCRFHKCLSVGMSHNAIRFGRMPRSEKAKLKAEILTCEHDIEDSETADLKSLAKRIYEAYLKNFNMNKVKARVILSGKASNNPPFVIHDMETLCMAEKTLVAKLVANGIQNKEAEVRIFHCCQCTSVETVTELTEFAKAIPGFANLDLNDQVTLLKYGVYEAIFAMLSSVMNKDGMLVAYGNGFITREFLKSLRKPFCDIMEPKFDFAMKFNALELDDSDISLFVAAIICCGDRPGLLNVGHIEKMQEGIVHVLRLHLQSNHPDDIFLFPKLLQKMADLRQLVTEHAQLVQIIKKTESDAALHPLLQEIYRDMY
# Sequence of rat Thyrotropin Releasing Hormone Receptor (TRH), Trhr (gene 25570) (Q01717 whole entry, looked up): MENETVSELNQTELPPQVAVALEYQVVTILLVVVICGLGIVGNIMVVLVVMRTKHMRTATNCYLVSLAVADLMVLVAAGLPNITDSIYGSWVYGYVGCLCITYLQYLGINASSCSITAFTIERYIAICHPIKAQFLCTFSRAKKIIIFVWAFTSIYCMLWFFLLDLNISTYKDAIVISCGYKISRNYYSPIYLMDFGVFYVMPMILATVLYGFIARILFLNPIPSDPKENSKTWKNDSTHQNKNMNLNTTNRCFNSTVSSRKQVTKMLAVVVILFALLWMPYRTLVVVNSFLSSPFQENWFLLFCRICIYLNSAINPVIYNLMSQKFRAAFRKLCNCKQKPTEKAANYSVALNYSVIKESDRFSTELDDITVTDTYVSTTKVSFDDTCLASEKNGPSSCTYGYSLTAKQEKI
compound,measurement,setting,value
COC(=O)c1ccccc1,outcome,[1],inactive
CC1=NN(c2cc(Cl)c(S(=O)(=O)O)cc2Cl)C(=O)C1N=Nc1ccc(S(=O)(=O)O)cc1 (stereo not given),outcome,[2],inactive
same,AC50,SERPINA7 (gene 6906),39.4 µM (active)
same,AC50,TTR (gene 7276),18.8 µM (active)
O=C(C(=O)c1ccccc1)c1ccccc1,outcome,[3],inactive
same,outcome,[4],inactive
same,AC50,[5],0.913 µM (active)
same,outcome,[6],inactive
same,outcome,"Decorin, DCN (gene 1634)",inactive
same,outcome,[7],inactive
same,outcome,[8],inactive
same,outcome,[9],inactive
CC/C=C\CCCCCO,outcome,[10],inactive
N#CCN(CC#N)CCN(CC#N)CC#N,outcome,[11],inactive
same,AC50,[1],12.1 µM (active)
CCO[Si](CCCN)(OCC)OCC,outcome,[12],inactive
same,outcome,[13],inactive
CCC(C)(CCC(C)C)C(=O)O (stereo not given),outcome,[14],inactive
Cc1cccnc1,outcome,[3],inactive
same,outcome,[4],inactive
same,outcome,[5],inactive
same,outcome,[6],inactive
same,outcome,"Decorin, DCN (gene 1634)",inactive
same,outcome,[7],inactive
same,outcome,[8],inactive
same,outcome,[9],inactive
same,outcome,[15],inactive
CCC(C)=NO,outcome,[14],inactive
CCC(C)NC(N)=O (stereo not given),outcome,[1],inactive
CC[N+](CC)(CC(=O)Nc1c(C)cccc1C)Cc1ccccc1 (tested in a mixture with another compound),outcome,[14],inactive
Brc1ccc(Oc2ccc(Br)cc2)cc1,outcome,[10],inactive
CC(C)CC(=O)CC(C)C,outcome,[14],inactive
O=C(O)c1ccccc1C(=O)O,outcome,[13],inactive
CCCCCCCCCCCCCCCCCC[N+](C)(C)C,AC50,[1],1.71 µM (active)
same,AC50,[3],1.81 µM (active)
same,AC50,[4],3.73 µM (active)
same,AC50,[5],3.72 µM (active)
same,AC50,[6],8.89 µM (active)
same,outcome,"Decorin, DCN (gene 1634)",inactive
same,AC50,[7],3.6 µM (active)
same,AC50,[8],1.24 µM (active)
same,AC50,[9],8.13 µM (active)
same,outcome,[15],inactive
C1=CCC=C1,outcome,[14],inactive
CN(C)c1ccc(C(c2ccccc2)c2ccc(N(C)C)cc2)cc1,outcome,[10],inactive
same,AC50,[3],34.3 µM (active)
same,outcome,[4],inactive
same,AC50,[5],11.9 µM (active)
same,outcome,[6],inactive
same,outcome,"Decorin, DCN (gene 1634)",inactive
same,outcome,[7],inactive
same,outcome,[8],inactive
same,outcome,[9],inactive
same,AC50,[15],22.3 µM (active)
CC[N+](CC)(CC(=O)Nc1c(C)cccc1C)Cc1ccccc1,outcome,[3],inactive
same,outcome,[4],inactive
same,outcome,[5],inactive
same,outcome,[6],inactive
same,outcome,"Decorin, DCN (gene 1634)",inactive
same,outcome,[7],inactive
same,outcome,[8],inactive
same,outcome,[9],inactive
COC(=O)/C=C\C(=O)OC,outcome,[1],inactive
same,AC50,[3],12.8 µM (active)
same,outcome,[4],inactive
same,outcome,[5],inactive
same,outcome,[6],inactive
same,outcome,"Decorin, DCN (gene 1634)",inactive
same,outcome,[7],inactive
same,outcome,[8],inactive
same,outcome,[9],inactive
O=C(CC(C(=O)OC1CCCCC1)S(=O)(=O)O)OC1CCCCC1 (stereo not given),outcome,[12],inactive
same,outcome,[14],inactive
c1ccc2c(c1)Oc1ccccc1S2,outcome,[10],inactive
CC(C)CC(=O)O,outcome,[1],inactive
Cc1ccccc1S(N)(=O)=O,outcome,[11],inactive
CCCCCC1CCCC(=O)O1 (stereo not given),outcome,[1],inactive
CCCCCCCCCCC1CO1 (stereo not given),outcome,[3],inactive
same,AC50,[4],31.1 µM (active)
same,outcome,[5],inactive
same,outcome,[6],inactive
same,AC50,"Decorin, DCN (gene 1634)",24.7 µM (active)
same,AC50,[7],35.2 µM (active)
same,AC50,[8],3.97 µM (active)
same,AC50,[9],32.3 µM (active)
O=C(OCc1ccccc1)c1ccccc1,outcome,[16],inactive
same,AC50,TTR (gene 7276),20.7 µM (active)
COc1ccccc1OCC(O)CO (stereo not given),outcome,[11],inactive
same,AC50,[1],25 µM (active)
CCCCCC[C@@H](O)C/C=C\CCCCCCCC(=O)O,outcome,[17],inactive
same,AC50,[2],36.8 µM (active)
same,AC50,[16],74.3 µM (active)
same,outcome,[12],inactive
same,AC50,SERPINA7 (gene 6906),41.4 µM (active)
same,AC50,TTR (gene 7276),10.8 µM (active)
